Here are results for 98 molecules from PubChem BioAssay AID624330 (Southern Research Specialized Biocontainment Screening …, 2012).

Screen size: about 340,000 compounds; about 2,100 (0.62%) were called active.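 How the source made its calls: active means first-screen hits whose inhibition reached a set limit at any dose in the follow-up dose series; inconclusive means inhibition above the set first-screen limit but never retested; inactive means the rest.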 Not all results are given here. Potency and affinity values are given separately.

In the experiment the target is Rac GTPase-activating protein 1 (Homo sapiens) (UniProt Q9H0H5). Put plainly: MgcRacGAP GTPase-activating activity inhibitors, confirmation, biochemical, ADP Hunter fluorescence, primary and confirmatory (AID 624330).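 Further: fluorescence reports GDP produced by GAP-driven GTP hydrolysis.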 As to conditions: MgcRacGAP-stimulated Rac1 GTP hydrolysis, at 30 µM, hits give high values, GST-tagged Rac1 F28L mutant substrate.
Chain of Rac GTPase-activating protein 1 (Homo sapiens) (Q9H0H5 whole entry, looked up): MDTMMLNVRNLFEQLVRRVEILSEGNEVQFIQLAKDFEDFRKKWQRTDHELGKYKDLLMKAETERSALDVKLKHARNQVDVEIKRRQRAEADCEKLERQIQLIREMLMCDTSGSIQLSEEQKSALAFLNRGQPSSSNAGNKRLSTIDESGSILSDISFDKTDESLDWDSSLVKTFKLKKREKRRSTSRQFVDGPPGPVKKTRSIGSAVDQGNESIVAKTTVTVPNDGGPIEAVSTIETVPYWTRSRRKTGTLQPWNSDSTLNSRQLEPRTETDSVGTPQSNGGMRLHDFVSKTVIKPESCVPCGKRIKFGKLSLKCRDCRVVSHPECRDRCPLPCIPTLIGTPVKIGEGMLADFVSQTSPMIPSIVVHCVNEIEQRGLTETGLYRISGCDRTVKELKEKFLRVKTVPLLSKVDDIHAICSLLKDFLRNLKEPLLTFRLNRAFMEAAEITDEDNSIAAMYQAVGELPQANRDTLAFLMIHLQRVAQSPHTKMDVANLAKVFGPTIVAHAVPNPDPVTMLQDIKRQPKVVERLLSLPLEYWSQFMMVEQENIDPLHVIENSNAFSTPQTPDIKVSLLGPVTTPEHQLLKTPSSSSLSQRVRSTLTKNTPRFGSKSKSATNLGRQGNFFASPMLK
In the case of `COCC(C)n1c(C)cc(C(=O)CN2c3cccc4cccc(c34)S2(=O)=O)c1C` (stereo not drawn), the inhibition is 6.1% (inactive). Regarding `O=C(CN(Cc1ccc(Br)cc1)S(=O)(=O)c1ccccc1)NCc1ccccn1`, the inhibition was 11.6% (inactive). Regarding `C/C(=N\NC(=O)CSc1nc2ccccc2s1)c1cccnc1`, the inhibition is 2.25% (inactive). With `COc1cc(OC)c(NC(=O)CCNS(=O)(=O)c2ccc3c(c2)CC(C)N3C(C)=O)cc1Cl` (stereo not drawn), the inhibition is -10.2% (inactive). Turning to `COc1cc(/C=N/NC(=O)c2c(C)nc3ccc(Cl)cn23)cc(OC)c1OC`, the inhibition was 0.19% (inactive). The same measure for `COc1ccc(NC(=O)c2ccc(CN3CCc4ccccc4C3)cc2)cc1OC`: 4.51% (inactive); for `COc1ccc(C(=O)/C=C/c2ccc(O)cc2)c(O)c1C/C=C(\C)CCC=C(C)C`: 1.5% (inactive). The same measure for `COc1ccc(C(=O)/C=C/c2ccc(O)cc2)c(O)c1CC=C(C)C`: 7.57% (inactive); for `CCCOc1ccc(OCCN2CCCC(C)C2)cc1` (stereo not drawn): 20% (inactive).

For `O=C(CSc1ncnc2sccc12)NCc1ccc2c(c1)OCO2`, the inhibition is 4.24% (inactive). The same measure for `O=[N+]([O-])c1cccc(S(=O)(=O)c2cccc([N+](=O)[O-])c2)c1`: 4.34% (inactive). Turning to `Nc1cccc([N+](=O)[O-])c1`, the inhibition was 0.03% (inactive). The same measure for `CN(C)c1ccc(/C=N/NC(=O)c2ccc3c(c2)OCO3)cc1`: 16.6% (inactive); for `Cc1c(F)cccc1NS(=O)(=O)c1ccc2c(c1)n(C)c(=O)c(=O)n2C`: -0.09% (inactive). The same measure for `Cc1c(CN2CCC(C(=O)Nc3cccc(-c4cccc(Cl)c4)c3)CC2)cnn1C`: 11.7% (inactive); for `Cn1c(SCc2ccccc2)nc2c1c(=O)[nH]c(=O)n2C`: -7.97% (inactive). In the case of `C#CCNC(=O)C1=C[C@@H](C(C)(C)C)C[C@@H](OCc2ccc(CO)cc2)O1` it was 7.54% (inactive). As to `O=c1cc(-c2ccc(O)cc2)oc2cc(O)cc(O)c12`, the inhibition was 14.4% (inactive). In the case of `O=c1cc(-c2ccccc2)oc2cccc(O)c12` it was 0.53% (inactive).

For the molecule `O=c1cc(-c2ccc(O)c(O)c2)oc2ccc3ccccc3c12`, the inhibition was 2.51% (inactive). With `COc1ccc(-c2cc(=O)c3c(O)cc(O)cc3o2)cc1`, the inhibition was -5.2% (inactive). With `COc1cccc(/C=C/C(=O)OCC(=O)Nc2nnc(-c3ccccc3)o2)c1`, the inhibition was 4.25% (inactive). Regarding `Cc1c(NC(=O)c2ccc(S(=O)(=O)Nc3ccccc3F)cc2)c(=O)n(-c2ccccc2)n1C`, the inhibition is 4.66% (inactive).

In the case of `Cc1c(C=O)c2ccccc2n1CC(=O)N1CCc2ccccc2C1`, the inhibition was 10.2% (inactive). In the case of `O=C(CC(c1ccccc1)c1ccccc1O)NCc1ccco1` (stereo not drawn) it was 15.2% (inactive); in that of `O=S1c2ccccc2Oc2ccccc21`, -3.3% (inactive). On to `O=C1c2ccccc2OCOc2ccccc21`, for which the inhibition was 2.81% (inactive). Take `CCCCn1c(CN2C(=O)c3ccccc3C2=O)nc2ccccc2c1=O`: the inhibition is 4.82% (inactive).

Regarding `CCOC(=O)C1CCCN(S(=O)(=O)c2ccc3ccccc3c2)C1` (stereo not drawn), the inhibition was 3.67% (inactive). The same measure for `CCOc1ccc(NC(=O)C(C)NC(=O)c2ccccc2Cl)cc1S(=O)(=O)N1CCCC1` (stereo not drawn): -0.23% (inactive); for `COC(=O)c1c(NC(=O)CSc2nccn2C)sc(C)c1C`: -3.2% (inactive); for `CCOC(=O)c1cc(NC(=O)CNCC(c2ccccc2)N(C)C)cc(C(=O)OCC)c1` (stereo not drawn): 16.1% (inactive). In the case of `Cc1ccc(Cl)cc1NC(=O)CNCC(c1ccccc1)N(C)C` (stereo not drawn) it was 30.3% (inactive); in that of `COc1ccc(CCNC(=O)CSc2ccccc2)cc1OC`, -5.12% (inactive).

For `COc1ccc(CCNC(=O)Cc2ccccc2)cc1OC`, the inhibition was 10% (inactive). As for `COc1ccc(Cl)cc1NC(=O)CNCC(c1ccccc1)N(C)C` (stereo not drawn), the inhibition was 21.9% (inactive). In the case of `Cc1cc(NC(=O)CNCC(c2ccccc2)N(C)C)c([N+](=O)[O-])cc1C` (stereo not drawn) it was 13.9% (inactive); in that of `COc1ccc(C)cc1S(=O)(=O)N(C)CC(=O)N1CCC(C(N)=O)CC1`, -7.33% (inactive); in that of `O=C(CSCC(=O)OCn1nnc2ccccc2c1=O)Nc1ccc(Cl)cc1`, 7.19% (inactive).

For `CCc1nc(N2CCC3(CC2)OCCO3)c2nnn(Cc3ccccc3)c2n1`, the inhibition is 0% (inactive).

Consider `CCCn1c(=NC(=O)CCS(=O)(=O)c2ccccc2)sc2cc(S(N)(=O)=O)ccc21`, for which the inhibition was -5.12% (inactive). The same measure for `CCC(=O)N1CCC(c2ccc(OC)cc2)=N1`: 1.71% (inactive); for `CCC(=O)Nc1nnc(S(=O)(=O)N(CC)c2cc(C)cc(C)c2)s1`: 3.75% (inactive).

As for `Cc1ccn2c(NC3CCCC3)c(-c3ccsc3)nc2c1`, the inhibition was 13.1% (inactive). Turning to `Cc1ccc2nc(-c3ccncc3)c(NC3CCCC3)n2c1`, the inhibition was -17.4% (inactive).

For `O=C(Nc1ccc(Cl)cc1)C1CCN(C(=O)c2cccs2)CC1`, the inhibition was 6.08% (inactive). Take `Cc1ccc2occ(C(c3nnnn3Cc3ccccc3)N3CCOCC3)c(=O)c2c1` (stereo not drawn): the inhibition was 7.16% (inactive). Regarding `O=C(NN=Cc1ccc(O)cc1)C(=O)NN=Cc1ccc(O)cc1`, the inhibition is 28.3% (inactive). The same measure for `C=C1CC(C(=O)N/N=C/c2ccccc2)C1`: 11.8% (inactive); for `O=C(NN=Cc1ccc(F)cc1)C1CC1`: 6.86% (inactive); for `O=[N+]([O-])c1ccc(C=NNC(=S)NN=Cc2ccc([N+](=O)[O-])cc2)cc1`: -0.77% (inactive). In the case of `O=C(Nc1cccc(NC(=O)c2ccco2)c1)c1ccc2c(c1)OCCO2` it was 2.32% (inactive).

For `O=C(Nc1ccc(NC(=O)c2ccc3c(c2)OCCO3)cc1)c1ccccc1`, the inhibition is 1.42% (inactive). In the case of `O=C(NC1CCCCCC1)c1ccc[nH]c1=S` it was 5.17% (inactive). In the case of `COc1ccc(NC(=O)CSc2nnc3ccc(-c4cccnc4)nn23)c(OC)c1` it was -2.52% (inactive). In the case of `COc1ccc(/C=N\N=C2/SC(CC(=O)O)C(=O)N2c2ccc(O)cc2)cc1` (stereo not drawn) it was 3.73% (inactive). With `COc1ccc(/C=N/N=C2\SCC(=O)N2c2c(C)n(C)n(-c3ccccc3)c2=O)cc1OC`, the inhibition was 5.82% (inactive). The same measure for `O=C1CS/C(=N/N=C/c2ccccc2)N1c1ccc(O)cc1`: 8.23% (inactive); for `COc1ccc(/C=N\N=C2/SC(CC(=O)O)C(=O)N2c2ccc(O)cc2)cc1OC` (stereo not drawn): 2.46% (inactive); for `O=C(NCCC1=CCCCC1)C(=O)c1c[nH]c2ccccc12`: 1.95% (inactive). In the case of `Cc1ccc(S(=O)(=O)[N-]c2nc3ccccc3nc2-[n+]2cc(C)cc(C)c2)cc1` it was 9.42% (inactive); in that of `COc1ccccc1Oc1nnnn1-c1ccc(C(N)=O)cc1`, 2.99% (inactive); in that of `CCn1cc(/C=C(\NC(=O)c2ccccc2F)C(=O)N2CCN(C)CC2)c2ccccc21`, 19% (inactive). In the case of `C[C@@H]1CN(S(=O)C(C)(C)C)[C@@H](CCO)/C1=C\CCO` (stereo partly drawn), the inhibition is 8.46% (inactive). The same measure for `Cc1cc(NC(=O)c2ccccc2)no1`: 5.35% (inactive); for `Cc1ccc2c(Cl)c(C(=O)Nc3cc(C)on3)sc2c1`: 4.78% (inactive); for `Cc1ccc(S(=O)(=O)c2c(COC(=O)c3ccccc3Cl)c(-c3ccccc3)nn2C)cc1`: 4.7% (inactive). Regarding `Cc1nc2ccc(NC(=O)CCS(=O)(=O)c3ccc(Cl)cc3)cc2s1`, the inhibition is -5.04% (inactive).

`CC(C)CC1NC(=O)N(CC(=O)Nc2ccc3c(c2)CCC3)C1=O` (stereo not drawn): the inhibition is 9.25% (inactive). In the case of `O=C(NCCS(=O)(=O)c1ccc(Cl)cc1)c1ccc(F)cc1` it was 2.29% (inactive).

Take `Cc1c(C(=O)Nc2ccc(S(=O)(=O)Nc3ncccn3)cc2)oc2ccc(F)cc12`: the inhibition is -2.01% (inactive). The same measure for `O=C(O)C1CCN(Cc2cccnc2)CC1`: 2.37% (inactive). In the case of `CC1CCCCN1Cc1ccc(N)cc1` (stereo not drawn) it was 5.78% (inactive); in that of `CC1CCCCN1Cc1ccc(N(C)C)cc1` (stereo not drawn), 9.51% (inactive). In the case of `O=S1(=O)CCN(Cc2cccnc2)CC1` it was 0.02% (inactive); in that of `COc1ccc(CN(CCc2ccccc2)Cc2ccccc2)cc1OC`, 28.5% (inactive).

In the case of `O=C(O)CSc1nnc(SCc2cccc3ccccc23)s1`, the inhibition was 4.86% (inactive). In the case of `CCN(CC)C(=O)CSc1nc2c(sc(=S)n2CC)c(=O)n1-c1ccccc1` it was 2.69% (inactive); in that of `COc1ccc(N2C(=O)NC(=O)C2=O)cc1`, 6.21% (inactive); in that of `Cc1ccc(N2C(=O)NC3(CCCCC3)C2=O)cc1`, 8.08% (inactive). With `COC(=O)[C@@]12CCCN1[C@H](c1ccc(-c3ccc(Cl)c(Cl)c3)cc1)[C@H]1C(=O)N(C)C(=O)[C@H]12`, the inhibition is -9.75% (inactive).

Turning to `CC(C(=O)Nc1ccc2c(c1)OCO2)N1CCC(N2CCCCC2)CC1` (stereo not drawn), the inhibition is 26% (inactive). The same measure for `Cc1ccc(NC(=O)C(C)N2CCCC2)cc1Cl` (stereo not drawn): 13.2% (inactive).

As to `Cc1cnc(NC(=O)C(C)N2C(=O)C3CC=CCC3C2=O)s1` (stereo not drawn), the inhibition is 5.83% (inactive).

For `O=C(CN1CCc2ccccc2C1)Nc1ccccc1Cl`, the inhibition is 9.11% (inactive). Turning to `CC(=O)c1ccc(N2CCN(C(C)C(=O)Nc3ccc4c(c3)OCCO4)CC2)cc1` (stereo not drawn), the inhibition was -0.86% (inactive). With `CN1CCN(CCC(=O)Nc2ccc(F)c(F)c2)CC1`, the inhibition is 2.01% (inactive). The same measure for `O=C(CN1CCc2ccccc2C1)Nc1ccccc1F`: 8.8% (inactive). The same measure for `Cc1cnc(NC(=O)[C@H](C)N2C(=O)C3CCCCC3C2=O)s1` (stereo partly drawn): 1.01% (inactive); for `Cc1cccc(-c2nc(C#N)c(N3CCC(C)CC3)o2)c1`: -3.59% (inactive); for `COc1ccccc1/C=N/NC(=O)CC(=O)Nc1ccc(Cl)c(Cl)c1`: 3.66% (inactive). The same measure for `Cc1ccc(S(=O)(=O)NCCC(=O)N2CCN(Cc3ccccc3)CC2)cc1`: -1.47% (inactive); for `Cc1ccc(C(=O)OCC(=O)NCc2cccs2)c(C)c1`: 6.37% (inactive). As to `Cc1ccc(Oc2ccccc2NC(=O)CSCC(=O)Nc2cc(C)on2)cc1`, the inhibition was 3.22% (inactive). The same measure for `CN1CCN(CCNC(=O)Nc2ccccc2C(F)(F)F)CC1`: -0.21% (inactive); for `COc1ccc(S(=O)(=O)N2CCN(C(C)C(=O)Nc3ccc(C(C)C)cc3)CC2)cc1` (stereo not drawn): 5.24% (inactive); for `CN1CCN(CC(=O)Nc2ccccc2C(F)(F)F)CC1`: 28.9% (inactive). `COc1ccc(NC(=O)NN2CCN(C)CC2)cc1`: the inhibition is 2.87% (inactive).

What is called inhibition is the relative decrease from the control value, in per cent.
